PvdQ acylase: blocks Pseudomonas aeruginosa PvdQ acylase activity | purified PvdQ acylase, fluorescence plate reader | inhibition, % at 10 µM | 340,000 tested, 0.063% active; in the data active = inhibition above about 30%, passing the limit was not always enough; inconclusive = no clear call, values can overlap the other calls;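 note: 0% = vehicle neutral wells and 100% = reference inhibitor wells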
F508del corr: CFTR F508del correction in bronchial cells; CFBE cells, YFP halide quenching; stimulated with forskolin plus potentiator P3; % fluorescence drop versus neutral controls; activity (quench increase), % at 7.58 µM; 350,000 tested, 0.36% active; AID 720511;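 active = mean added fluorescence quench of at least 8% versus neutral control, with both replicates also reaching 8%; inconclusive = only one of the mean or replicate conditions met; inactive = mean below 8% and not both replicates reaching 8%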;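 note: cells transiently co-express mutant CFTR-F508del with the halide-sensitive YFP; corrector assay measuring rescue of mutant channel to the surface after 24 h compound exposure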
rRNA inh HTS: inhibits bacterial ribosomal RNA function over humanized ribosomes; AID 720706; 350,000 tested, 1.6% active; E. coli WT GFP vs humanized-ribosome RFP mutants, fluorescence, 24 h; hits give low values; DMSO median 0, no signal -100; GFP signal change (wild-type ribosome), % (no concentration beside the values);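 active = significant combined selectivity score with lowered wild-type GFP, culture density cut under 30%, mutant RFP and density less affected; inactive = any of these conditions unmet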
ERAP1 inh: inhibitors of human ERAP1 aminopeptidase | inhibition, % at 10.7 µM | Q9NZ08 | 340,000 tested, 0.15% active | AID 652197 | recombinant ERAP1, Leu-AMC fluorescence, 60 min;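 active = mean replicate inhibition of at least 30%, or all replicates individually reaching that 30% level; inactive = mean below 30% and not every replicate reaching it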;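 note: 0% = neutral control wells and 100% = L-leucinethiol positive control wells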
Target sequence (Q9NZ08 whole entry, looked up): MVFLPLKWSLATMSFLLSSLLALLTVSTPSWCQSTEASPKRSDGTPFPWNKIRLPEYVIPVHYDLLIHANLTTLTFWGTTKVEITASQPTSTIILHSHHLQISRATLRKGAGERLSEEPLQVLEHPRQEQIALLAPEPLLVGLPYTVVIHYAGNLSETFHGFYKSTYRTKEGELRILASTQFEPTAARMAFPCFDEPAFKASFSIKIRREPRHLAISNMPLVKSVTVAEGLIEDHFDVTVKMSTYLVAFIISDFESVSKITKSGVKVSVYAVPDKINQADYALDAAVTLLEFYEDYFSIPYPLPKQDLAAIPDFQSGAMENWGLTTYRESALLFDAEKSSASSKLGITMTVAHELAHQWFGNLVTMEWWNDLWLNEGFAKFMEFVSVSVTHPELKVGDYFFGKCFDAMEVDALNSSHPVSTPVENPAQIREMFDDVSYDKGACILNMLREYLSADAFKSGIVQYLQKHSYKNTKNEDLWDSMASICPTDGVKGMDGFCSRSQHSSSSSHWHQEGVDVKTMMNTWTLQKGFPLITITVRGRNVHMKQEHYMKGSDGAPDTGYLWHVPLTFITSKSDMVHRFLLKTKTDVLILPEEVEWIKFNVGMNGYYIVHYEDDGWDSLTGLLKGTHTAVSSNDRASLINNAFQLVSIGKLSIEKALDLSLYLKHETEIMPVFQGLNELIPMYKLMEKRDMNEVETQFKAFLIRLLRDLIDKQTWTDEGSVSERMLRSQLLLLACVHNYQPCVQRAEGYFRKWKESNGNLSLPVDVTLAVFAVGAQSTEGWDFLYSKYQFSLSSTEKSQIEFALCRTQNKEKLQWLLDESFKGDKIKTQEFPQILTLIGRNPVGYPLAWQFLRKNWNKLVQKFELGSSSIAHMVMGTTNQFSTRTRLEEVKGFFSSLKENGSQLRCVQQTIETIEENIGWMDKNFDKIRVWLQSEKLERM
ARNT-TACC3 inh: disrupts binding between human ARNT and TACC3; 390,000 tested, 0.66% active; AlphaScreen His-ARNT PAS-B/GST-TACC3 binding, luminescence; TACC3 fragment carries E629A point mutation; AID 623870; inhibition, % at 9.99 µM; Q9Y6A5;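 active = mean inhibition of replicates at least 50% and at least half of replicates each reaching 50%; inconclusive = half or more replicates reach 50% but mean below 50%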;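 note: 0% = complete ARNT plus TACC3 wells and 100% = ARNT alone without TACC3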
AID977621: growth inhibition of wild-type GFP E. coli, dose response, H69 mutant RFP, cherry-pick | shares compounds with rRNA inh HTS | E. coli wild-type GFP strain growth, fluorescence, 24 h | activity change, negative = inhibition at 50 µM | 1,900 tested, under 10 active | AID 977621;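 active = Wild-type ribosome reporter drop at least double the humanized mutant ribosome reporter drop, growth loss under a set limit; inconclusive = no clear call, values can overlap the other calls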;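 note: wild-type GFP and H69 mutant RFP strains grown together 50/50 in each well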
AID977628: growth of wild-type and h24-humanized E. coli strains – h24 mutant RFP vs wild-type GFP, cherry-pick, dose response | 1,900 tested, under 10 active | activity change, negative = inhibition at 50 µM | AID 977628 | shares compounds with rRNA inh HTS | E. coli WT GFP strain growth, fluorescence, 24 h;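 active = compound lowering the normal-ribosome reporter at least twice as much as the humanized-ribosome reporter, growth loss under a set limit; inconclusive = no clear call, values can overlap the other calls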;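 note: wild-type GFP and h24 humanized RFP strains co-cultured 1 to 1 per well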
* hit, by the source's call. This is a sample that favours compounds with a hit; in the whole collection about 2.1% have one here.

Screening O=C(O)C1=C(C2CCCCC2)C(=O)c2ccccc21 returned PvdQ acylase 0, F508del corr -2, rRNA inh HTS 1, ERAP1 inh 2 and ARNT-TACC3 inh -4.
O=C(N/N=C/c1cc2c(cc1Br)OCO2)c1cccnc1 was read as PvdQ acylase 0, F508del corr 1, rRNA inh HTS 16 and ERAP1 inh 1.
Cc1ccc(S(=O)(=O)N(C)C[C@H]2Oc3ccc(NC(=O)Nc4cccc5ccccc45)cc3C(=O)N([C@@H](C)CO)C[C@@H]2C)cc1 was read as F508del corr -2 and rRNA inh HTS 1.
`O=C(CC1SC(=O)N(Cc2ccccc2Cl)C1=O)Nc1nccs1` (stereo not given) gave PvdQ acylase -5, F508del corr 2, rRNA inh HTS -22*, ERAP1 inh 0, ARNT-TACC3 inh -11, AID977621 -5.8 and AID977628 -9.6.
CC(C)Sc1sc(C(=O)O)c(-c2ccc(Cl)cc2)c1C#N was read as PvdQ acylase -2, F508del corr -1, rRNA inh HTS -43*, ERAP1 inh 4, ARNT-TACC3 inh -2 and AID977621 -7.9.
`CC(Oc1cccc(Br)c1)C(=O)NNC(=O)c1ccccn1` (stereo not given) gave PvdQ acylase -4.
Screening CCS(=O)(=O)N1CCC2(CC1)CN(S(=O)(=O)c1cn(C)cn1)[C@@H](CO)c1[nH]c3cc(OC)ccc3c12 returned F508del corr -1, rRNA inh HTS 2 and ERAP1 inh 0.
CCOC(=O)c1cnc(-c2cccc(OC)c2)[nH]c1=O was read as PvdQ acylase -10 and ARNT-TACC3 inh 0.
For CO[C@@H]1CN(C)C(=O)c2cc(NC(=O)Nc3cccc(Cl)c3)ccc2OC[C@H](C)N(C(=O)Nc2c(C)noc2C)C[C@H]1C the results were F508del corr 2 and rRNA inh HTS -5.
Screening O=S(=O)(c1ccccc1)N1CCN=C1SCc1ccc(Cl)c(Cl)c1 returned PvdQ acylase -11 and ARNT-TACC3 inh -10.
Screening O=C(C[C@@H]1CC[C@@H]2[C@H](COC[C@H](O)CN2C(=O)Nc2ccc(Cl)cc2)O1)N1CCCCC1 returned F508del corr 1, rRNA inh HTS -22*, ERAP1 inh -2, ARNT-TACC3 inh -6 and AID977628 inconclusive.
Screening O=C(c1ccccc1[N+](=O)[O-])N1CC2C3C=CC(C3)C2C1 (stereo not given) returned PvdQ acylase -12, F508del corr 0, rRNA inh HTS 13, ERAP1 inh 11 and ARNT-TACC3 inh -7.
O=C(C[C@@H]1CC[C@H]2[C@@H](COC[C@@H](O)CN2S(=O)(=O)c2ccc(Oc3ccccc3)cc2)O1)Nc1ccccc1 was read as F508del corr 3, rRNA inh HTS -8, ERAP1 inh 0 and ARNT-TACC3 inh 10.
For Cc1cccc(CN2C(=O)c3ccccc3Sc3ccc(C(=O)NCCN4CCOCC4)cc32)c1 the results were PvdQ acylase -2, F508del corr 1, rRNA inh HTS -47*, ERAP1 inh 0, ARNT-TACC3 inh -4 and AID977621 -22.
Screening CCn1c(CNC(=O)c2ccccc2F)cc2cc(C)ccc21 returned PvdQ acylase -9, F508del corr 2, rRNA inh HTS -20*, ERAP1 inh 0, ARNT-TACC3 inh 11 and AID977621 inconclusive.
For CN1CCN(Cc2cc(COCc3ccccc3)c3cccnc3c2O)CC1 the results were PvdQ acylase 6 and ARNT-TACC3 inh 2.
Cc1cccc(C(=O)NCC(=O)N2CC=C(c3ccccc3)CC2)c1 was read as PvdQ acylase -15, F508del corr -1, rRNA inh HTS -30*, ERAP1 inh 0, ARNT-TACC3 inh -17, AID977621 0.37 and AID977628 inconclusive.
Screening CCCNC(=O)Nc1ccc2c(c1)OC[C@H](C)N(Cc1ccc(-c3ccccn3)cc1)C[C@@H](C)[C@@H](OC)CN(C)C2=O returned F508del corr 2, rRNA inh HTS 0, ERAP1 inh 2 and ARNT-TACC3 inh 9.
For CCOc1ccc(C(=O)NCC(=O)Nc2ccncc2)cc1OCC the results were PvdQ acylase -10, F508del corr -1, rRNA inh HTS 1, ERAP1 inh 1 and ARNT-TACC3 inh 6.
CC(C)(C)C1CCC(OC(=O)C[N+]2(C)CCCCC2)CC1 (stereo not given) was read as PvdQ acylase -6, F508del corr 1, rRNA inh HTS -17*, ERAP1 inh 3, ARNT-TACC3 inh -1, AID977621 -2.7 and AID977628 -5.8.
`C[C@@H]1CN([C@H](C)CO)C(=O)c2cc(NC(=O)NC3CCCCC3)ccc2O[C@H]1CN(C)Cc1ccc(Cl)c(Cl)c1` gave F508del corr -1, rRNA inh HTS -8, ERAP1 inh 2 and ARNT-TACC3 inh 2.
CSCCC(=O)NC1CC(C)(C)Cc2c1cnn2-c1ccccc1C (stereo not given) was read as PvdQ acylase -12, F508del corr -3, rRNA inh HTS -3, ERAP1 inh -2 and ARNT-TACC3 inh 0.
Screening S=c1nc(-c2cccc(Br)c2)[nH][nH]1 returned PvdQ acylase -7, F508del corr 0, rRNA inh HTS -20*, ERAP1 inh 1, ARNT-TACC3 inh 4, AID977621 -7.4 and AID977628 -8.2.
For COc1ccc(CCNC(=O)c2cc(-c3cc(C)cc(C)c3O)n[nH]2)cc1OC the results were PvdQ acylase -9, F508del corr 0, rRNA inh HTS -24, ERAP1 inh -2 and ARNT-TACC3 inh -10.
COc1ccc(N(CC(=O)Nc2cc(C)ccc2C)S(=O)(=O)c2c(C)noc2C)cc1 was read as PvdQ acylase 8, F508del corr -3, rRNA inh HTS -18, ERAP1 inh 2 and ARNT-TACC3 inh -3.
